# Data as given in the supplement of paper PMC11417369.
# ± gives the standard deviation of the averaged measurements. In all, about 25,000 sequences were measured (“ln(normalized median fluorescence intensity)”: median about 8.6, highest 2% from about 10 on). What follows is part of a selection rich in the highest values, with near analogues and random picks from the rest.
# Test system: PfAP2-EXP AP2 domain (GST-tagged)
# Assay: gcPBM binding intensity (ln(normalized median fluorescence intensity)); higher = stronger DNA binding
# How it was run: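 Using an Agilent 4 × 180k array, primer-extended double-stranded 36-bp intergenic genomic probes and negative controls were exposed for 1 h to GST-fused P. falciparum DNA-binding domains expressed in E. coli. Binding was carried out in 1× PBS with 1% milk, 0.2 mg/ml BSA, 0.5% salmon testes DNA and 0.03% Triton X-100, and protein was detected with Alexa488 anti-GST antibody and a 488 nm scan. Binding intensity is the highest Masliner-normalised natural-log median intensity across replicate spots of either probe orientation.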
row,Sequence,gcPBM binding intensity (ln)
1,TTATTTTTATATTTCACACACATATACTTTTACATA [CACACA_site4097],8.8 ± 0.47
2,TTTTGTGATCTTACCACCTTTCATAATATTAATAAA [GTGCAC_negctrl_site360],8.61 ± 0.31
3,ATTAAAATATAAGTCACACATATATATATATATATA [CACACA_site6145],10.2 ± 0.33
4,ATATATATATATATATGTACATATTATTAATAATAT [XGTACX_site6667],10.2 ± 0.35
5,TATATATAAACATAATGTACATATAATAAGTAATAT [XGTACX_site497],8.89 ± 0.45
6,ATATATATATATATATGTACATAAATATTTTAAAAT [XGTACX_site4980],10.3 ± 0.4
7,TGTTGTTACAGATATACACACATATATATATTATAT [CACACA_site5342],8.55 ± 0.41
8,TATAATAATAATTATTGTACGATTAGGTTAATTCAT [XGTACX_site1984],8.37 ± 0.23
9,CTTACATAAAATATCACACACATAAAAAAACAATAT [CACACA_site1901],8.87 ± 0.39
10,TAACTTCAAAAATCTTGTACATAAATATATAAAACA [XGTACX_site8574],8.53 ± 0.44
11,CCCTCTTCTCTCATATCACACATGTCATCCTTATCC [CACACA_site5078],9.15 ± 0.42
12,ATATTAATTCGTTTTGTACACACATAATGAATAATT [CACACA_site8701],8.43 ± 0.24
13,GAAGACAATTATATGTGTACATATATATACATATAT [XGTACX_site4630],8.44 ± 0.25
14,ATACATGAATAAATATGTACACATATAAAAACATAT [XGTACX_site2740],8.68 ± 0.23
15,AGAATATTTATATGATGTACTTATATATATATATAT [XGTACX_site3021],9.97 ± 0.47
16,TATAGGTATATATTATGTACTTATAATTATATAGAT [XGTACX_site1912],8.52 ± 0.35
17,ATAAAAAAAAAAAAAAAATATATATATATATATATA [XGTACX_negctrl_site424],10.2 ± 0.32
18,AAAAAAAAAATTAAATGTACATATATAATATATATA [XGTACX_site7245],8.62 ± 0.014
19,TATATAATACGAATTTGTACATATTAAATAAATTAT [XGTACX_site93],8.41 ± 0.37
20,AAAATTATATATTATAGTACATAAAATTTTGATATA [XGTACX_site994],8.39 ± 0.35
21,TCATATCTTTTGAGCACACATATATATATATAAAGG [CACACA_site3338],8.71 ± 0.34
22,GAATCACTAATTTTTTTACACACCACAATTTAATTT [CACACA_site8311],8.94 ± 0.47
23,ATATATATATATATATGTACTCATATTTTATTATTT [XGTACX_site898],10.1 ± 0.3

row,Sequence,gcPBM binding intensity (ln)
1,CATACATACATACATACACACATACAGATATATATA [CACACA_site4890],9.15 ± 0.32
2,TTTTTTTTTTTTTTTTTTTATGTATACATATTTATA [TGCATGCA_negctrl_site234],8.28 ± 0.43
3,TATATGGAGAGATATGCACACTGTATGAATGCCCCC [CACACA_site8853],10.3 ± 0.33
4,TTTTTATTTGGTTGTGTACACATATATATATATATA [CACACA_site5844],10.2 ± 0.3
5,TTATTATATTAAAAGAGGACACATTTATTTTTTTTT [XGTACX_site1241],8.09 ± 0.53
6,GAGGTCTTTTTTAATGTGCACATATATATATATATA,10.3 ± 0.25
7,TTTATATCTTATTATAGGAAAATGAATATTTTCTCT [TGCATGCA_negctrl_site478],8.19 ± 0.36
8,TACGATGTTTTAAAATGTACATAAAAGTCACATAAG [XGTACX_site3297],8.52 ± 0.34
9,AAAGTGGCCATATATTTTTTTTTTTTTTTCCTTATT [CACACA_negctrl_site485],8.11 ± 0.53
10,AAGGTTTTGGGTTTTAATTAATTTAATATGATTATA [XGTACX_negctrl_site147],8.46 ± 0.59
11,AAAACAAACGGACACACACACATATATATATATATA [CACACA_site5924],10.1 ± 0.32
12,TTTTTTTTTTTTTTTTATTTATATATATATATATAT [CACACA_negctrl_site582],9.98 ± 0.23
13,AATAAAAATAAAAGCACACATAAATATATATATATT [CACACA_site1441],8.66 ± 0.39
14,TATAATATATATTTGTGTCCACAACATTTTTAATAT [XGTACX_site2089],8.56 ± 0.28
15,CATTATATGATTTATGTGCACATTCATTTATTTTAA,8.83 ± 0.099
16,CAACGATACAAAAAAGGTACACATATATATATATAT [XGTACX_site8688],10.2 ± 0.47
17,ATATATATATATATATGTACTTATTTATTTATTTAT [XGTACX_site4645],10.2 ± 0.51
18,CATATTCCCCCCCACACACACACACGCATACATACC [CACACA_site7148],11.1 ± 0.19
19,TTATAAATGTAACGATGTACTTTTAAAAGTTTCCTT [XGTACX_site109],8.36 ± 0.38
20,TAAAATTTACAACACTGTACTTGAATTTATCTTTAA [XGTACX_site241],8.25 ± 0.37
21,TTGTAATTCATTCAAATATAAAATAAATAAATATGA [CACACA_negctrl_site349],8.28 ± 0.34
22,CAAGGAACCAGACACACACACATAAATGTATTTATA [CACACA_site6491],8.39 ± 0.48
23,AATGTATATATATATATATATATATATATTTATTTA [CACACA_negctrl_site113],8.43 ± 0.14

row,Sequence,gcPBM binding intensity (ln)
1,ATTCATCCAATAATGTGAATTATCATGATAAACTTA [TGCATGCA_negctrl_site406],8.26 ± 0.43
2,TAATTGTACACATGCACACACAAATATTATAGATGT [CACACA_site6528],8.99 ± 0.37
3,TTTTTTTTTTTTTTTTTTTTTTTTTTTTTTTGGGGG [CACACA_negctrl_site1570],9.13 ± 0.49
4,AAAAAAAAAAAAAAGACACACATATATATATATATA [CACACA_site633],10 ± 0.31
5,AAAAAAAAAACACACACATGCACATCATATTATATA [TGCATGCA_site133],8.72 ± 0.54
6,TTTTTATAACATAAAAGTACATATTTTTAATTTAAT [XGTACX_site4394],8.05 ± 0.4
7,TGTAATCTGGAGAAAAGTACACAGTATCTGGTAGCT [XGTACX_site2039],8.53 ± 0.34
8,ATAATAAAAAAAAATGCACACATATATATATATATA [CACACA_site8766],10.3 ± 0.34
9,ATTCTTTATTATTCGCCACACACATATATATATATA [CACACA_site9009],10.2 ± 0.28
10,AGGCACGTGTTATATACACACATAATCAAATAAACT [CACACA_site7852],8.76 ± 0.56
11,TTTTTTTTTTTTTTATGTACATATATATATTTTATT [XGTACX_site6915],8.61 ± 0.6
12,TCAAAAATTTATATAGTGCAATATATATATAATGTA,8.31 ± 0.42
13,AATACATATAATACAACACACAAGTAATATAAACCT [CACACA_site3597],8.87 ± 0.53
14,TTTTCCTTATATTATGCATGCAGGGTTTGACATTAT [TGCATGCA_site826],10.3 ± 0.34
15,AAAAAAATATATATTACACACATATATACCTATATA [CACACA_site5688],8.18 ± 0.47
16,ATCATATTTTTATGTGTGCACTTTTTTTTTTTTTTT [GTGCAC_site9555],9.02 ± 0.099
17,TAATTGATTCTTCACCGTACTCACACATATATATAT [XGTACX_site6530],9.61 ± 0.14
18,CACAAAAAGAAACACACACACATATATATATATATA [CACACA_site999],10.2 ± 0.22
19,TATACATATACATATACACACACACCCATAAATAAA [CACACA_site8372],9.05 ± 0.38
20,ATTATTTAGAAATGAGCACACAAAAAGAAGAATTTT [CACACA_site7913],8.65 ± 0.52
21,ATATATATATATATATGTACTTATTTATTTATATTA [XGTACX_site4646],10.3 ± 0.39
22,CAATATAAAATAAAATGTACTTGTAGTAAAGGGATA [XGTACX_site1452],8.79 ± 0.35
23,TTTAAAAAATTATATTCACACACATACACATATATA [CACACA_site8076],8.51 ± 0.59

row,Sequence,gcPBM binding intensity (ln)
1,TATATTTGGTTTCATTCATTTTTATAGAAATCTCAA [CACACA_negctrl_site1412],8.48 ± 0.47
2,TGGGTCTCTAACTGGTGTACTATTTACATATTATAC [XGTACX_site8593],8.75 ± 0.37
3,TATATACTTTATAAATGTACATATAATGTATTATTT [XGTACX_site7313],8.34 ± 0.42
4,TACATAAAATATATCACACATATAATATATATATAT [CACACA_site5834],9.54 ± 0.16
5,AAATCAAACTTTGGTGTGCACAAATATATACATATA [GTGCAC_site9986],9.1 ± 0.29
6,TATTTATATTTATATACACACATACATATTTATATT [CACACA_site6535],8.41 ± 0.33
7,TAAAAATATAGGTATACACACATATAAATATAAATA [CACACA_site7785],8.54 ± 0.4
8,TATATATAGAAACACACACACATATATATATATATT [CACACA_site4115],8.7 ± 0.37
9,AATATATAAACACGTACACACACATATATGTATATA [CACACA_site9168],8.73 ± 0.43
10,ATGATATGGATAAATACACACAATAAAATAATGTCT [CACACA_site6786],8.71 ± 0.43
11,TAAATAATATCTATCACACACGCATATATACATATA [CACACA_site2622],8.32 ± 0.44
12,ATATATGCATATATATGTACATATATATATATATAT [XGTACX_site7403],9.93 ± 0.4
13,AAAAAAAAATTATTCACACATATATATATATATATA [CACACA_site5579],10.2 ± 0.33
14,AAAAAAAAAAAAGAAACACACATATATATATATATA [CACACA_site140],10.1 ± 0.6
15,TTTTTTTTTTTTGAAGTGCATTACTTTTTTTGTATT [GTGCAC_site9811],8.5 ± 0.23
16,GTTTATATTAAACAAACACACACATATATATATATA [CACACA_site8749],10.2 ± 0.26
17,TTTGAGATGTGGTGTACACAAAATTAGGTACACATC [CACACA_site5773],8.92 ± 0.33
18,AAAAATTTTATATTCACACACATATTTATATTTATA [CACACA_site6439],8.25 ± 0.27
19,ATAACAAAATAATAATGTACGTATAAATATAATTTA [XGTACX_site6049],8.57 ± 0.4
20,CTTAAATCTACTATTTGTACATATTTTATTATTAAA [XGTACX_site6151],8.58 ± 0.37
